Bioassay records as filed in PubChem BioAssay.
The list is not random: actives were taken first. Their share in the collection is about 4.1%.
DAX1 inh-1 = DAX1 (NR0B1) inhibition, primary screen; 1.1% of 370,000 active; inhibition, % at 6.8 µM; HEK293T StAR-luciferase reporter, SF-1/DAX-1 repression relief;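 active = inhibition above the mean over all tested compounds plus 3 SD, cut at about 3.6% in these data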;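 also: higher inhibition means more luminescence from relief of DAX-1 repression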
DAX1 inh-2 = inhibits human nuclear receptor DAX1. P51843. HEK293 Gal4-DAX1 luciferase reporter, luminescence. 0.99% of 340,000 active. inhibition, % at 6.75 µM;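 active = inhibition above the mean over all tested compounds plus 3 SD, cut at about 4.2% in these data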;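 also: inhibition shows as a rise in luminescence from relieved DAX1 repression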
Target sequence (P51843 207-470 limits assumed): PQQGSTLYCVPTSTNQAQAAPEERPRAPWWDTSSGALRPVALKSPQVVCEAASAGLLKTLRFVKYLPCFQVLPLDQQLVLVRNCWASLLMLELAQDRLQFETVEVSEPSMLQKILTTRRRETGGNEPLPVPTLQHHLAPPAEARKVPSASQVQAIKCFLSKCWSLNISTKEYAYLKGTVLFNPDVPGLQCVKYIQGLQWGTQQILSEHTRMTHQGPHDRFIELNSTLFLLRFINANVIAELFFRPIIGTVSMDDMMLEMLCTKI
hgDAF-12 ag = activates the H. glycines DAF-12 receptor ligand-binding domain; HEK293 GAL4-hgDAF12 UAS-luciferase reporter, agonist luminescence; normalized to butyrate control; activation, % at 6.8 µM; 1.8% of 370,000 active;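 active = activation above a cutoff set at the mean of all screened compounds plus 3 SD, cut at about 10% in these data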
hcDAF-12 act = H. contortus DAF-12 activation, primary screen | HEK293 hcDAF-12 lit1-tk-luc reporter, luminescence; 0% DMSO, 100% Δ7-dafachronic acid | activation, % at 6.8 µM | 1.4% of 370,000 active;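 active = activation above the mean of all tested compounds plus 3 SD, cut at about 5.5% in these data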
ssDAF12 agonist = S. stercoralis DAF-12 activation, primary screen; HEK293 ssDAF-12/GRIP1 lit1-tk-luc reporter, luminescence; % of 3 µM dafachronic acid response; activation, % at 6.8 µM; 1% of 370,000 active;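 active = activation above the mean over all tested compounds plus 3 SD, cut at about 0.9% in these data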
Large screens that a line does not name were inactive.

COC(=O)[C@]12C[C@H](CC(=O)NCc3cccc(C(F)(F)F)c3)C(=O)N(Cc3ccccc3)C1=C[C@H](COCc1ccccc1)O[C@@H]2C	none (no result: DAX1 inh-2)
O=[N+]([O-])c1ccc2[nH]c(=S)sc2c1	ssDAF12 agonist 2.2
CCOc1cccc(/C=C/c2ccc3cccc(O)c3n2)c1OC	none
NC(N)=N/N=C/c1ccc(OCc2ccc(Cl)cc2)cc1	hgDAF-12 ag 13
Cc1cccn2cc(-c3ccccc3)nc12	hgDAF-12 ag 13, ssDAF12 agonist 1.1
COc1ccccc1CC(=O)O/N=C(\N)c1ccccn1	none
COc1cccc(OCC(C)CN2CCC(C(O)(c3ccccc3)c3ccccc3)CC2)c1 (centres undefined)	none (no result: DAX1 inh-2)
CC(C)N1CCN(Cc2cccc(-c3ccco3)c2)CC1CCO (centres undefined)	none
CC1(C)CC(=O)C2=C(C1)OC(N)=C(C#N)C21C(=O)N2CCCc3cccc1c32 (centres undefined)	ssDAF12 agonist 1.0
Cc1ccc(S(=O)(=O)Nc2ccc(-c3nc4ccc(C)cc4s3)cc2)cc1	none
CCOC(=O)C1(C)CCN1C(=O)c1ccccc1Br (centres undefined)	none (no result: DAX1 inh-2)
Cc1ccc(CN[C@@H]2CC[C@@]34CCCN3C(=O)CCC[C@H]4C2)o1	none (no result: DAX1 inh-1, DAX1 inh-2)
Cc1cc(OCc2cc(C(=O)N(C)C3CCOC3)no2)cc(C)c1Cl (centres undefined)	hgDAF-12 ag 11
COc1ccc(S(=O)(=O)NCc2cccnc2)cc1NC(=O)c1ccccc1	DAX1 inh-2 5.3
O=C(CSc1cccs1)Nc1ccc(Cl)cc1	DAX1 inh-2 4.9
Cc1ccccc1S(=O)(=O)N(C)C[C@H]1OCc2cn(nn2)CCCC(=O)N([C@H](C)CO)C[C@@H]1C	none (no result: DAX1 inh-2)
Cc1ccc(-n2nnnc2SCn2nnc3ccccc3c2=O)cc1	hgDAF-12 ag 13
COc1ccc(C(C#N)=Cc2ccc(NC(C)=O)cc2)cc1	DAX1 inh-1 3.7
Fc1ccc(F)c(Cn2ccc3ccc(-c4ccc5ccn(Cc6cc(F)ccc6F)c5c4)cc32)c1	none (no result: DAX1 inh-2)
O=C(NCCc1ccccc1)c1cccnc1	hgDAF-12 ag 11.5
COc1ccc(Cn2cc(CN3[C@@H](C)COc4cc(Br)ccc4S3(=O)=O)nn2)cc1	none (no result: DAX1 inh-2)
COC(=O)c1cc2c(c3c4ccccc4n(S(=O)(=O)c4cccc(C)c4)c13)C(=O)N(C)C2	none (no result: DAX1 inh-2)
CC(C)C(=O)Oc1ccc(CO)cc1[C@H](CCN(C(C)C)C(C)C)c1ccccc1	none (no result: DAX1 inh-2)
COc1ccc(N/C=C(\C(C)=O)c2ccc(OC)c(OC)c2)cc1OC	none
O=C1Nc2ccc(Br)cc2C1(O)c1ccccc1 (centres undefined)	none
COC(=O)c1cc2n(n1)CCN(Cc1ccccc1Cl)C2=O	none
Cc1cc(Cl)ccc1NC(=S)NCc1ccccc1	none
O=C1NC(=O)/C(=C/c2ccc(O)cc2)S1	hgDAF-12 ag 14
COC(=O)c1ccccc1NC(=O)C1CCN(c2ncnc3c2nc2n3CCCCC2)CC1	DAX1 inh-2 4.8
CN1CCN(Cc2coc3c(Cl)cc(Cl)cc3c2=O)CC1	ssDAF12 agonist 1.3
CC(=O)Nc1ccc(C(=O)OCc2ccc(F)cc2)cc1	none
CCn1c(SCC(N)=O)nc2cc(S(=O)(=O)N3CCOCC3)ccc21	none
CN(Cc1cn(C)c2ccccc12)C(=S)Nc1cc(F)cc(F)c1	ssDAF12 agonist 1.2
CC(=O)Oc1ccc2cc(-c3ccccc3)c(=O)oc2c1	none
O=[N+]([O-])c1ccc(-c2nc(Nc3ccc(O)cc3)c3ccccc3n2)cc1	none
O=c1c(N2CCOCC2)c(N2CCOCC2)c1=O	DAX1 inh-2 7.2
O=C(CN(CCc1ccccc1)S(=O)(=O)c1ccc(Cl)s1)N1CCOCC1	none (no result: DAX1 inh-2)
COc1ccc2cc(C(=O)NCc3ccco3)c(=Nc3ccc(C(=O)O)cc3)oc2c1	hgDAF-12 ag 11
CSC(=S)NN=C(C)c1cccc(C)n1	hcDAF-12 act 6.0
COc1ccc(C(=O)/C=C/Nc2cc(C)on2)cc1	hgDAF-12 ag 12
COc1ccc(C(=O)CSc2nnc(-c3cccc(Cl)c3)n2Cc2ccco2)cc1	none (no result: DAX1 inh-2)
CCOC(=O)CNC(=O)/C=C/c1ccc2c(c1)OCO2	ssDAF12 agonist 0.9
COc1cccc2c1[C@H](/C=C/c1ccccc1)[C@@H]([C@H](O)CO)OC2	none (no result: DAX1 inh-2)
CC1(NC(=O)c2ccc(C#Cc3cccc(F)c3)cn2)COC1	none (no result: DAX1 inh-2)
O=C1CCNc2c(Cl)cccc21	none
Cc1ccc(-n2nnnc2SCC#N)cc1	none
O=C(Cc1ccccc1Cl)Nc1nc2ccccc2[nH]1	hcDAF-12 act 6.0
Cc1cc(C)c2cc(C(=O)N3CCC(N4CCCCC4)CC3)[nH]c2c1	DAX1 inh-1 4.3
COc1ccc(CNC(=O)C2CC(C)=C(C)CC2C(=O)O)cc1OC (centres undefined)	DAX1 inh-2 4.5
CC1CC(=O)C2=C(C1)Nc1ccccc1N=C2 (centres undefined)	none
C=CCNCC(=O)N1N=C(c2ccc3ccccc3c2)CC1c1ccc(OC)cc1 (centres undefined)	none
Cc1ccc(-c2cn3nc(C)c(C)nc3n2)cc1	none
COc1ccccc1C(=O)N/N=C/c1ccc2c(c1)OCO2	none
Cc1ccc(C(=O)Nc2ccc(-c3csc(C)n3)cc2)cc1	none
COCCCN1C(=O)[C@H](CC(=O)N2CCOCC2)[C@]2(C(=O)OC)CCCCC=C12	none (no result: DAX1 inh-2)
O=C(CCN1C(=O)/C(=C\c2cccc(Br)c2)SC1=S)NCCCN1CCOCC1	hcDAF-12 act 6.0
COCCNc1nc2cc(-c3ccc(C)cc3)sc2c(=O)n1C	DAX1 inh-1 3.8, hgDAF-12 ag 12, ssDAF12 agonist 1.0 (no result: DAX1 inh-2)
CC(=C1C(=O)c2ccccc2C1=O)N1CCc2ccccc2C1	hcDAF-12 act 5.7
CCCCNC(=S)N(CCN(CC)CC)Cc1cc2cc3c(cc2[nH]c1=O)OCCO3	DAX1 inh-2 4.3
Cc1cc(O)cc(=O)n1-c1cc(Cl)cc(Cl)c1	none (no result: DAX1 inh-2)
COc1ccc(CNC(=O)COC(=O)C2(C)CC2(Cl)Cl)cc1 (centres undefined)	none
O=[N+]([O-])c1cccc(-c2cnc3ccccc3n2)c1	ssDAF12 agonist 1.0
